In the supplement of paper PMC10981050 one finds cell viability data, which are given here for ten molecules.

The structures appear in SMILES notation. “And” between values parts separate entries of the source, which are not always exact repeats. Equal values may be shown once. Where a name gives a salt, the structure may show the parent alone.

What all share (assay): cell viability relative to vehicle control; higher = less cytotoxic
Conditions in all cases: 10 µM

Assay [1] has as its system K562. In short, it runs like this: (§1)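 Each screen used CRISPR-edited mutant and wild-type clones from four leukaemia lines. Compounds were acoustically dispensed at a single 10 µM dose, and CellTiter-Glo luminescence was read after 48 h with the supernatant first removed. Viability was analysed in Genedata Screener and given as percent of the on-plate vehicle control.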

Assay [2] concerns MARIMO. In short, it runs like this: as §1
For assay [3], the system named is MOLM14. The method, boiled down: as §1
Assay [4] has as its system OCI-AML2. The method, boiled down:
as §1

For `COc1cccc(C=NCCN=Cc2cccc(OC)c2[O-])c1[O-].[Cl-].[Mn+3]`, the cell viability was 100% and 97% in assay [1] (SRSF2 genotype: SRSF2 P95H/wt); 97.3% in assay [1] (SRSF2 genotype: SRSF2 wt/wt); 92% in assay [2] (SRSF2 genotype: SRSF2 P95H/wt); 104% in assay [2] (SRSF2 genotype: SRSF2 wt/wt); 92.2% in assay [3] (SRSF2 genotype: SRSF2 P95H/wt); 104% in assay [3] (SRSF2 genotype: SRSF2 wt/wt). In addition, the cell viability in assay [4] (SRSF2 genotype: P95H/wt) stood at 89.2%; in assay [4] (SRSF2 genotype: wt/wt) it was 101%.

Consider `O=C(O)CCCc1ccccc1` [Sodium Phenylbutyrate], for which the cell viability was 110% and 98.8% in assay [1] (SRSF2 genotype: SRSF2 P95H/wt); 105% in assay [1] (SRSF2 genotype: SRSF2 wt/wt); 100% in assay [2] (SRSF2 genotype: SRSF2 P95H/wt); 109% in assay [2] (SRSF2 genotype: SRSF2 wt/wt); 96.9% in assay [3] (SRSF2 genotype: SRSF2 P95H/wt); 102% in assay [3] (SRSF2 genotype: SRSF2 wt/wt). The cell viability was 94.8% in assay [4] (SRSF2 genotype: P95H/wt) and 100% in assay [4] (SRSF2 genotype: wt/wt).

`C[C@]12C=CC(=O)N[C@@H]1CC[C@@H]1[C@@H]2CC[C@]2(C)[C@@H](C(=O)Nc3cc(C(F)(F)F)ccc3C(F)(F)F)CC[C@@H]12` [Dutasteride]: the cell viability in assay [1] (SRSF2 genotype: SRSF2 P95H/wt) is 94.4% and 96.6%; in assay [1] (SRSF2 genotype: SRSF2 wt/wt), 95%; in assay [2] (SRSF2 genotype: SRSF2 P95H/wt), 102%; in assay [2] (SRSF2 genotype: SRSF2 wt/wt), 94.1%; in assay [3] (SRSF2 genotype: SRSF2 P95H/wt), 96%; in assay [3] (SRSF2 genotype: SRSF2 wt/wt) it was 98.3%. For the same molecule, the results for the cell viability in assay [4] (SRSF2 genotype: P95H/wt) and in assay [4] (SRSF2 genotype: wt/wt) were 101% and 94.7%, respectively.

As to `C#C[C@]1(O)CC[C@H]2[C@@H]3CCC4=CC(=O)CC[C@@H]4[C@H]3CC[C@@]21C` [Norethindrone (Norethisterone)], the cell viability in assay [1] (SRSF2 genotype: SRSF2 P95H/wt) is 103% and 101%; in assay [1] (SRSF2 genotype: SRSF2 wt/wt), 100%; in assay [2] (SRSF2 genotype: SRSF2 P95H/wt), 101%; in assay [2] (SRSF2 genotype: SRSF2 wt/wt), 116%; in assay [3] (SRSF2 genotype: SRSF2 P95H/wt), 98.3%; in assay [3] (SRSF2 genotype: SRSF2 wt/wt) it was 106%. Moreover, the cell viability in assay [4] (SRSF2 genotype: P95H/wt) is 107%; in assay [4] (SRSF2 genotype: wt/wt) it was 111%.

As to `COc1cc2ncnc(Nc3ccc(Oc4ccccc4)cc3C)c2cc1OC`, the cell viability in assay [1] (SRSF2 genotype: SRSF2 P95H/wt) was 68% and 80.2%; in assay [1] (SRSF2 genotype: SRSF2 wt/wt), 79.3%; in assay [2] (SRSF2 genotype: SRSF2 P95H/wt), 81.1%; in assay [2] (SRSF2 genotype: SRSF2 wt/wt), 66%; in assay [3] (SRSF2 genotype: SRSF2 P95H/wt), 37.5%; in assay [3] (SRSF2 genotype: SRSF2 wt/wt) it was 29.9%. The cell viability came to 45.6% in assay [4] (SRSF2 genotype: P95H/wt) and 43% in assay [4] (SRSF2 genotype: wt/wt).

For the molecule `c1cc(-c2cnn3cc(-c4ccc(N5CCNCC5)cc4)cnc23)c2cccnc2c1`, the cell viability in assay [1] (SRSF2 genotype: SRSF2 P95H/wt) was 0.29% and 0.31%; in assay [1] (SRSF2 genotype: SRSF2 wt/wt), 0.27%; in assay [2] (SRSF2 genotype: SRSF2 P95H/wt), 0.3%; in assay [2] (SRSF2 genotype: SRSF2 wt/wt), 0.3%; in assay [3] (SRSF2 genotype: SRSF2 P95H/wt) it was 0.26%; in assay [3] (SRSF2 genotype: SRSF2 wt/wt), 0.32%. Moreover, the cell viability in assay [4] (SRSF2 genotype: P95H/wt) was found to be 0.24%; in assay [4] (SRSF2 genotype: wt/wt), 0.25%.

Regarding `O=C1CCN(c2ccccc2)N1` [Phenidone], the cell viability in assay [1] (SRSF2 genotype: SRSF2 P95H/wt) is 106% and 107%; in assay [1] (SRSF2 genotype: SRSF2 wt/wt), 103%; in assay [2] (SRSF2 genotype: SRSF2 P95H/wt), 102%; in assay [2] (SRSF2 genotype: SRSF2 wt/wt) it was 105%; in assay [3] (SRSF2 genotype: SRSF2 P95H/wt) it was 100%; in assay [3] (SRSF2 genotype: SRSF2 wt/wt), 105%. Also, the figures for the cell viability in assay [4] (SRSF2 genotype: P95H/wt) and in assay [4] (SRSF2 genotype: wt/wt) were 99.5% and 111%, respectively.

Turning to `C[C@H](CCC(=O)NCCS(=O)(=O)O)[C@H]1CC[C@H]2[C@@H]3[C@H](O)C[C@@H]4C[C@H](O)CC[C@]4(C)[C@H]3C[C@H](O)[C@]12C` [Taurocholic acid sodium salt hydrate], the cell viability in assay [1] (SRSF2 genotype: SRSF2 P95H/wt) was 110% and 102%; in assay [1] (SRSF2 genotype: SRSF2 wt/wt) it was 107%; in assay [2] (SRSF2 genotype: SRSF2 P95H/wt), 107%; in assay [2] (SRSF2 genotype: SRSF2 wt/wt) it was 108%; in assay [3] (SRSF2 genotype: SRSF2 P95H/wt) it was 103%; in assay [3] (SRSF2 genotype: SRSF2 wt/wt), 111%. Moreover, the cell viability in assay [4] (SRSF2 genotype: P95H/wt) came out at 106%; in assay [4] (SRSF2 genotype: wt/wt), 107%.

Take `CN1C(N)=N[C@](C)(c2cc(NC(=O)c3ccc(F)cn3)ccc2F)CS1(=O)=O` [Verubecestat (MK-8931) Trifluoroacetat]: the cell viability in assay [1] (SRSF2 genotype: SRSF2 P95H/wt) was 97.5% and 98.8%; in assay [1] (SRSF2 genotype: SRSF2 wt/wt), 96.9%; in assay [2] (SRSF2 genotype: SRSF2 P95H/wt) it was 98.1%; in assay [2] (SRSF2 genotype: SRSF2 wt/wt) it was 108%; in assay [3] (SRSF2 genotype: SRSF2 P95H/wt), 95.8%; in assay [3] (SRSF2 genotype: SRSF2 wt/wt), 102%. Further, the cell viability in assay [4] (SRSF2 genotype: P95H/wt) was 99.8%; in assay [4] (SRSF2 genotype: wt/wt) it was 107%.

As to `Cc1ccc2oc(=O)ccc2c1` [6-Methylcoumarin], the cell viability in assay [1] (SRSF2 genotype: SRSF2 P95H/wt) is 99.5% and 87.8%; in assay [1] (SRSF2 genotype: SRSF2 wt/wt), 91.3%; in assay [2] (SRSF2 genotype: SRSF2 P95H/wt) it was 97.3%; in assay [2] (SRSF2 genotype: SRSF2 wt/wt) it was 98.6%; in assay [3] (SRSF2 genotype: SRSF2 P95H/wt) it was 95%; in assay [3] (SRSF2 genotype: SRSF2 wt/wt) it was 101%. The figures for the cell viability in assay [4] (SRSF2 genotype: P95H/wt) and in assay [4] (SRSF2 genotype: wt/wt) were 91.1% and 107%, respectively.

In general, cell viability refers to a read-out of living cells in per cent, often relative to untreated cells.
